In PubChem BioAssay:

assay: binders of probe aFGF2 on microarray, primary screen, stem cell growth factor project, biochemical, small-molecule microarray, fluorescence 635/667 (AID 1067); conditions: higher = more signal;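 note: measures binding of biotinylated aFGF2 protein to printed compounds on slides; z-score merges feature fluorescence and signal-to-noise across triplicate slides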

SMILES	composite z-score
CCOC(=O)C[C@H]1[C@H](OC(=O)Cc2ccc3c(c2)OCO3)[C@@H](NC(=O)c2ccc3ccccc3c2)c2cc(OCCCO)ccc2N1C(=O)Cc1ccc(OC)cc1	-0.0239
O=C(NCc1ccccc1)c1ccc(Br)cc1[N+](=O)[O-]	-0.138
CC(C)(C)OC(=O)CC[C@]1(C(=O)N2CCCCC2)N=C(c2ccc(OCCCO)cc2)O[C@H]1c1ccccc1	0.136
C=CCNC(=O)[C@@H]1[C@H]2C(=O)O[C@H](c3ccccc3)[C@H](c3ccccc3)N2[C@H](c2ccc(OCCO)cc2)[C@@]12C(=O)N(C(=O)OCCOC)c1ccc(C#CC3(O)CCCCCC3)cc12	0.126
CCCC=C(CCC)[C@@H](NS(=O)(=O)c1ccc(C(F)(F)F)cc1)c1ccc(-c2ccccc2)cc1	0.0407
NC(=O)NCC#Cc1ccc2c(c1)[C@]1(C(=O)N2)[C@H](C(=O)N2CCCCCCC2)[C@H]2C(=O)O[C@H](c3ccccc3)[C@H](c3ccccc3)N2[C@@H]1c1ccccc1OCCO	0.876
C=C[C@H](OC)[C@@H](OC(=O)Nc1ccc(SC)cc1)c1ccc(O)c(F)c1	-0.0493
CO[C@H]1COC(=O)CC=C[C@H](C)COC(=O)[C@@H](OCc2ccccc2)C=C[C@@H]1C	-0.317
CC(C)C[C@@H]1NC(=O)[C@H]2C[C@@H](C(=O)NCCCCCC[N+](C)(C)C)[C@@H](c3ccc(O)cc3)N2C1=O	-0.189
CO[C@H]1COC(=O)[C@@H](C)NC(=O)CC=C[C@@H](C)[C@H](OC)COC(=O)CC=C[C@@H]1C	-0.229
C=CC[C@@]12N=C(c3ccc(OCCCO)cc3)O[C@@H]1c1ccccc1CN(Cc1ccccc1)C2=O	-0.0043
COc1ccc([Si](C)(C)[C@@H]2[C@@H](CC(=O)N(CCO)Cc3ccccc3)O[C@]3(C(=O)N(Cc4cccc(N5CCC5=O)c4)c4ccccc43)[C@H]2C)cc1	-0.116
CN(C)CCCC[C@@H]1NC(=O)[C@@H]2C[C@H](C(=O)O)[C@H](c3ccc(O)cc3)N2C1=O	-0.128
CCOC(=O)C1=CCC(c2cccc3ccccc23)N(S(=O)(=O)c2ccc(C)cc2)C1 (stereo unspecified)	0.0346
CO[C@@H]1COC(=O)CC=C[C@@H](C)[C@H](OC)COC(=O)CC=C[C@H]1C	-0.14
C=C(COC)/C(=C/C[C@H](OC(C)=O)c1ccc(OCCO)cc1)c1cnc2ccccc2c1	0.0001
CO[C@H]1O[C@H](CO)[C@@H](OC(=O)Nc2ccc(Oc3ccccc3)cc2)[C@H](OC(=O)Nc2ccccc2-c2ccccc2)[C@H]1OC(=O)Nc1ccccc1-c1ccccc1	0.104
CCC1=C2CN(Cc3ccccc3Br)[C@@H]([C@@H](O)Cc3ccccc3)C2C=CCC1 (stereo partly specified)	-0.0858

SMILES	composite z-score
[N-]=[N+]=NCc1ccccc1C[C@@]1(C(=O)N2CCOCC2)N=C(c2ccc(OCCCO)cc2)O[C@@H]1c1ccccc1N=[N+]=[N-]	0.345
C=CC(=O)O[C@@H](Cc1ccccc1)[C@H]1C2C=CCCC=C2CN1Cc1cccc(Cl)c1 (stereo partly specified)	-0.123
NC(=O)[C@H]1[C@@H]2C(=O)O[C@@H](c3ccccc3)[C@@H](c3ccccc3)N2[C@@H](c2ccc(O)cc2)[C@]12C(=O)Nc1ccc(C#CCCO)cc12	-0.12
NC(=O)NCC#Cc1ccc2c(c1)[C@]1(C(=O)N2)[C@H](C(N)=O)[C@H]2C(=O)O[C@H](c3ccccc3)[C@H](c3ccccc3)N2[C@@H]1c1ccccc1OCCO	0.0143
C=CC[C@]1(C(N)=O)N=C(c2ccc(OCCCO)cc2)O[C@H]1c1ccccc1CN=[N+]=[N-]	-0.0881
C[N+](C)(C)CCCCNC(=O)[C@@H]1C[C@@H]2C(=O)N3CCC[C@H]3C(=O)N2[C@@H]1c1cccc(OCCO)c1	-0.148
O=C1O[C@H](c2ccccc2)[C@H](c2ccccc2)N2[C@H]1[C@@H](C(=O)Nc1nc3ccccc3s1)[C@]1(C(=O)Nc3ccc(C#CC4(O)CCCCCC4)cc31)[C@H]2c1ccc(O)cc1	-0.0407
COc1ccc(C(O)C2C=CC3C(=O)N(C)C(=O)C3N2N2CCCCC2)cc1OCc1ccccc1 (stereo unspecified)	-0.0135
CC1=C([C@H](O)CCc2ccccc2)[C@H](CO)[C@@H]2C(=O)N(Cc3ccccc3)C(=O)[C@@H]2C1	0.0137
C=C[C@H](OC)[C@@H](OC(=O)Nc1ccc(SC)cc1)c1ccc(OC)c(O)c1	-0.141
CC(C)(C)OC(=O)CC[C@@]1(C(=O)NCc2ccccc2)N=C(c2ccc(OCCCO)cc2)O[C@@H]1c1ccccc1	0.0096
O=C1c2ccccc2[C@](Cc2ccccc2I)(C(=O)NCC(F)(F)F)[C@H](c2ccc(CO)cc2)N1Cc1ccccc1C(F)(F)F	-0.0856
C=CCC(OC(C)=O)[C@@H]1[C@@H](N(Cc2cccc3ccccc23)C(=O)Cc2ccc(F)cc2)c2cc(OCCCO)ccc2N1C(=O)Cc1ccc2ccccc2c1 (stereo partly specified)	-0.0503
C=CCN1C(=O)[C@@]2(Cc3ccccc3)N=C(c3ccc(OCCCO)cc3)O[C@H]2c2ccccc21	0.0714
Cc1ccc(N2C(=O)c3ccccc3[C@@H](C(=O)NCc3ccccc3)[C@@H]2c2ccc(CO)cc2)nc1	-0.128
CO[C@H]1COC(=O)[C@H](C)COC(=O)[C@H](Cc2ccccc2)NC(=O)CC=C[C@H]1C	-0.167
CN(C)CCCC[C@@H]1NC(=O)[C@@H]2C[C@H](C(=O)NCCCCCNC(=O)CS)[C@H](c3ccc(O)cc3)N2C1=O	0.0918
O=C1O[C@H](c2ccccc2)[C@H](c2ccccc2)N2[C@H]1[C@@H](C(=O)NC[C@H](O)c1ccccc1)[C@]1(C(=O)Nc3ccc(C#CC4=CCCCC4)cc31)[C@H]2c1ccc(OCCO)cc1	-0.0579
